The results in this text go back to PubChem BioAssay AID431 (Sanford-Burnham Center for Chemical Genomics, 2006).

Hit rate of the full screen: of about 63,000 compounds, about 1,100 (1.7%) were called active.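 The calls were made as follows: active = compounds whose percent cytotoxicity in the single-dose primary screen, scaled between solvent and toxic-drug controls, exceeds 50; inactive = the rest.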 Many of the other results were omitted from the sample, so actives are more common in it than they were. Potency and affinity values are given separately.

The experiment in a line: viability loss of HPDE-C7K cells – cell-based, fluorescence, HTS, primary screen (AID 431).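 Also: 0% = DMSO solvent wells and 100% = doxorubicin-treated wells.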 To be noted: HPDE-C7K KRASV12 cells, Alamar Blue viability, 48 h; at 10 µM; stronger effect = higher value.
As to `CC(C)c1ccc(Nc2nc(NCc3ccco3)nc(N3CCOCC3)n2)cc1`, the cytotoxicity is 35.8% (inactive).
For `c1ccc(Nc2nc(N3CCOCC3)nc(N3CCOCC3)n2)cc1`, the cytotoxicity is 5% (inactive).
To `Nc1ccc(N2CCCCC2)cc1N1CCCCC1` belongs 34.3% (inactive).
To `CCOC(=O)CCc1c(C)n(CC)c2ncnn2c1=O` belongs 2.5% (inactive).
To `CC(C)Cn1c(CN2CCN(c3ccccc3F)CC2)nc2c1c(=O)[nH]c(=O)n2C` belongs -9.3% (inactive).
On to `Cc1cc(O)c(-c2n[nH]c3c2C(c2cccc(O)c2)N(Cc2cccnc2)C3=O)cc1Cl` (centres undefined), for which the cytotoxicity was 9.3% (inactive).
To `Cc1cc(C)c2c(CC(=O)N(CCC#N)Cc3cccnc3)coc2c1` belongs -1.9% (inactive); to `Cc1ccc2nc(-c3ccccn3)cc(C(=O)N3CCN(c4ncccn4)CC3)c2c1`, 13.2% (inactive); to `Cc1cc(C)c(C)c(S(=O)(=O)NCc2cccnc2)c1C`, -6.4% (inactive).
To `COC(=O)c1ccc(N=c2sc(C(=O)OC)cc(=O)n2C)cc1` belongs -16.7% (inactive); to `C/C=C/c1ccc(Oc2nnnn2-c2ccc(C(N)=O)cc2)c(OC)c1`, 1% (inactive).
Under `CC(C)c1nc(N2CCN(C(=O)c3ccco3)CC2)c2c3c(sc2n1)CCCC3` stands -14.3% (inactive).
As to `Cc1ccc2c(c1)c1ncnc(N3CCN(c4ccccc4)CC3)c1n2C`, the cytotoxicity is 9.4% (inactive).
As for `CS(=O)(=O)c1ccc2nc(NC(=O)CC3CCCC3)sc2c1`, the cytotoxicity is -9% (inactive).
Under `O=C(Nc1ccc2c(c1)OCCO2)C1CCCN(S(=O)(=O)c2cnc[nH]2)C1` (centres undefined) stands -1.8% (inactive).
Regarding `Cc1ccc(NC(=O)c2nnn(-c3cc(C)cc(C)c3)c2N)cc1`, the cytotoxicity is 51.9% (active).
`C=C(C)COc1ccc(-c2nc(N)ncc2Oc2ccc(OC)cc2)c(O)c1`: the cytotoxicity was -0.9% (inactive).
To `CCN=C(Nc1ccc2c(c1)OCO2)SC1CC(=O)N(c2ccccc2F)C1=O` (centres undefined) belongs -6% (inactive); to `CC(=O)OC[C@H]1O[C@@H](n2ncc(=O)[nH]c2=O)[C@H](OC(C)=O)[C@@H]1OC(C)=O`, 54.7% (active); to `CCOc1ccccc1N(CC(=O)NC1CCCC1)C(=O)CCCC(=O)Nc1ccccn1`, -29.3% (inactive).
With `Cc1cc(N2C(=O)C(=O)/C(=C(/O)c3ccc(F)cc3)C2c2ccc(Cl)cc2)no1` (centres undefined), the cytotoxicity is 37.6% (inactive).
Under `COc1ccc2[nH]c(=O)c(CN(C(=O)COc3ccccc3)C(C)C)cc2c1` stands -31.9% (inactive); under `COc1cc2nc(N3CCN(C(=O)c4ccco4)CC3)nc(N)c2cc1OC`, 90.2% (active); under `Nc1c(C(=O)NCC2CCCO2)c2nc3ccccc3nc2n1-c1ccccc1` (centres undefined), 10.6% (inactive).
Under `COCCn1c(SCC#N)nnc1-c1ccccc1O` stands -24.2% (inactive); under `COC(=O)Cc1cc(=O)[nH]c(Nc2nc3ccccc3o2)n1`, 11.4% (inactive); under `CCCCCOC(=O)c1[nH]c2c(c1C)C(=O)CC(c1ccco1)C2` (centres undefined), 51.4% (active).
As to `Cc1ccc(CCNC(=O)c2nnn(-c3cc(C)cc(C)c3)c2N)cc1`, the cytotoxicity was 8.1% (inactive).
Under `CN1CCc2nc(SCC(=O)Nc3ccc(F)cc3)c(C#N)cc2C1` stands -5% (inactive); under `CCCCOc1ccc(-c2c(C#N)c(N)nc(SCC(N)=O)c2C#N)cc1`, 105% (active); under `COCCN1Cc2cccc(C(=O)Nc3cccc(OC)c3)c2C1=O`, -3.5% (inactive).
To `COc1ccc(S(=O)(=O)n2nc(-c3cc(OC)c(OC)c(OC)c3)cc2N)cc1OC` belongs 5.2% (inactive).
Consider `COc1ccc(N(CC(=O)N2CCN(c3ccccc3)CC2)S(=O)(=O)c2c(C)noc2C)cc1`, for which the cytotoxicity is -8.3% (inactive).
For `CCOC(=O)c1c(C)[nH]c(C(=O)OC/C(O)=C(\C#N)c2nc3ccccc3[nH]2)c1C`, the cytotoxicity is 81.8% (active).
Under `COC(=O)c1[nH]c2ccccc2c1NC(=O)CN1CCN(c2cccc(Cl)c2)CC1` stands 7.8% (inactive).
As for `CC(C)(C)c1ccc(C(=O)N2CCC(C(=O)NCC3CCCO3)CC2)cc1` (centres undefined), the cytotoxicity is -1.9% (inactive).
For `O=C(Nc1nnc(-c2ccccc2Cl)o1)c1cccnc1`, the cytotoxicity was 28.8% (inactive).
In the case of `ONC(=Nc1ccccc1)C(=Nc1ccccc1)NO`, the cytotoxicity is -6.3% (inactive).
To `COc1ccc(C)cc1NC(=O)CN(c1ccccc1)S(C)(=O)=O` belongs -2.4% (inactive); to `O=C(NCCc1c[nH]c2ccccc12)c1ccc(S(=O)(=O)NCc2ccco2)cc1`, 51.2% (active); to `CCCN(CCC)S(=O)(=O)c1ccc(C(=O)Nc2nnc(-c3cccc(OC)c3)o2)cc1`, 62.9% (active).
Under `Cc1cccc2cc(C(c3nnnn3CC3CCCO3)N3CCCC4(CCCCC4)C3)c(=O)[nH]c12` (centres undefined) stands -12.9% (inactive); under `CCOC(=O)C1CCCN(c2c(NCc3ccco3)c(=O)c2=O)C1` (centres undefined), 2.5% (inactive); under `Cc1cc(N2C(=O)C(=O)/C(=C(/O)c3ccccc3)C2c2cccc(Br)c2)no1` (centres undefined), 0.9% (inactive).
Consider `Cc1ccc2c(c1)c1c3n2CC(=C2C(=O)OC(C)(C)OC2=O)NC3CCC1` (centres undefined), for which the cytotoxicity was 33.1% (inactive).
To `COc1ccc(C(=O)C(c2ccccc2)N2CCOCC2)cc1` (centres undefined) belongs -2.4% (inactive); to `Cc1cccc(-c2noc(CCc3ccccc3)n2)c1`, 4.2% (inactive).
For the compound `Cc1sc2nc(CN3CCOCC3)nc(N3CCC(C(N)=O)CC3)c2c1C`, the cytotoxicity is 2.3% (inactive).
To `CC(=O)c1ccc(C(=O)Nc2nnc(-c3ccc(Cl)cc3)o2)cc1` belongs 44.7% (inactive); to `COC(=O)c1c(NC(=O)CSc2nc3c(c(=O)n(C)c(=O)n3C)n2C(C)C)sc(C)c1C`, -14% (inactive); to `O=C(Cc1cn2ccsc2n1)NCc1ccccc1`, -14.8% (inactive).
Regarding `O=C(Cc1cccs1)Nc1ccc(C(=O)O)cc1`, the cytotoxicity was -2.8% (inactive).
Consider `CCCc1nnc(NC(=O)c2c(O)c3cccc4c3n(c2=O)CC4)s1`, for which the cytotoxicity is 43.6% (inactive).
Under `C=CCn1c(=N)c(C(=O)OCC)cc2c(=O)n3cccc(C)c3nc21` stands 9.2% (inactive); under `Cc1nnc(SCCn2c(N3CCN(C)CC3)nc3c2c(=O)n(C)c(=O)n3C)s1`, 3.6% (inactive).
To `O=C(Nc1nnc(-c2cccs2)o1)c1cccc(F)c1` belongs 21.9% (inactive); to `Cc1ccccc1-c1nnc(-c2ccc(Br)cc2)o1`, 0.4% (inactive).
On to `COC(=O)CSc1nnc(-c2ccccc2OC)o1`, for which the cytotoxicity was -18.2% (inactive).
To `Cc1c(NC(=O)c2ccc3c(c2)OCO3)cccc1-c1nc2ccccc2o1` belongs -4.5% (inactive); to `CCNc1nc(NC(C)C)nc(N(C#N)CCOc2ccc(Cl)cc2Cl)n1`, 109% (active); to `CC1=C(C#N)C(C)C2=C(CC(C)(C)CC2=O)N1` (centres undefined), -3.6% (inactive).
Take `COc1ccc(OC)c(S(=O)(=O)N2CCc3ccccc32)c1`: the cytotoxicity was 18.5% (inactive).
For the compound `COc1cccc(C(=O)Nc2nnc(-c3cccs3)o2)c1`, the cytotoxicity is 15.6% (inactive).
As for `COc1ccccc1OCc1ccc(C(=O)n2nc(C)c(Cl)c2C)o1`, the cytotoxicity is -1.6% (inactive).
For the compound `COc1ccccc1-c1nnc2sc(-c3ccc(N(C)C)cc3)nn12`, the cytotoxicity is 44% (inactive).
With `O=C(CSc1nnnn1-c1ccc2c(c1)CCC2)NCc1cccs1`, the cytotoxicity was 13.2% (inactive).
To `O=C1C(=O)N(Cc2ccco2)C(c2cccc(Cl)c2)/C1=C(\O)c1ccc2c(c1)OCCO2` (centres undefined) belongs 2.2% (inactive); to `COC(=O)c1c(-c2cccs2)csc1NC(=O)CN1CCOCC1`, 4.8% (inactive).
Turning to `Cc1ccc(Nc2nc(C)c(CCC(C)C)c(=O)[nH]2)cc1`, the cytotoxicity was 1.8% (inactive).
As for `CCOC(=O)c1ccc(NC(=O)CN2CCN(c3ccccc3)CC2)cc1`, the cytotoxicity is -0.6% (inactive).
Under `COCc1cc(=O)[nH]c(Nc2nc3ccccc3o2)n1` stands 28.8% (inactive); under `CCOc1ccc(-c2nnc(-c3ccco3)o2)cc1OCC`, 1.7% (inactive).
To `O=c1[nH]c(Nc2ccccc2)cc2ccccc12` belongs 0.6% (inactive); to `COC(=O)c1cc(N2C(=O)C3C(C2=O)C2(C)C=CC3(C)O2)ccc1Cl` (centres undefined), 8% (inactive).
Under `COC(=O)c1ccc(S(=O)(=O)N2C3CCC2CC(NC(=O)NC2CCCCC2)C3)cc1` (centres undefined) stands -5.3% (inactive); under `COc1ccc(OC)c(C2C(C(C)=O)=C(O)C(=O)N2CCN2CCOCC2)c1` (centres undefined), 3.1% (inactive).
For `Cc1oc2cc(O)ccc2c(=O)c1Oc1ccccc1`, the cytotoxicity is -6.1% (inactive).
Take `COc1ccccc1NC(=O)c1cc2n(n1)C(C(F)(F)F)CC(c1ccc3c(c1)OCO3)N2` (centres undefined): the cytotoxicity was 41.8% (inactive).
To `O=C(CSc1nnnn1-c1ccccc1)CSc1nnnn1-c1ccccc1` belongs 3% (inactive); to `O=C(CSc1nc(-c2ccccc2)nc2c1CCCC2)N1CCOCC1`, -14.2% (inactive).
Under `COc1ccc(C2=NOC(CN3C(=O)c4ccccc4S3(=O)=O)C2)cc1` (centres undefined) stands -0.1% (inactive); under `CC(C)(C)c1cc(NC(=O)c2cccnc2)no1`, -7.8% (inactive); under `COc1ccc(OC)c(C2CC(=O)c3c([nH]c(C(=O)OC(C)C)c3C)C2)c1` (centres undefined), 51.6% (active).
Under `COC(=O)CN(c1ccc(F)cc1)S(=O)(=O)c1ccccc1` stands -5.6% (inactive); under `C=CCn1c(SCC(=O)NC(=O)NCc2ccco2)nc2sc(CC)cc2c1=O`, 63.4% (active); under `Nc1c(NC2CCCCC2)c2ccccc2oc1=O`, -25.2% (inactive).
Take `O=C(CSc1nc(O)cc(=O)n1-c1ccccc1)NCc1ccccc1`: the cytotoxicity is -1% (inactive).
To `CCOC(=O)N1CCC(NC(=O)c2csc3c2CCCC3)CC1` belongs -1.5% (inactive).
To `COC(=O)/C(=C1/Oc2cc3c(cc2S1)OCO3)C(F)(F)F` belongs -15.1% (inactive); to `Cc1ccc2c(c1)[nH]c1c(=O)n(CCCN3CCOCC3)cnc12`, -20.9% (inactive); to `Cc1ccc(O)c(C(=O)c2cnc3c(c2)CN(CCC(C)C)C(=O)N3)c1`, -6% (inactive).
To `CCc1nnc(NC(=O)CSc2nc(C)c3c(c2C#N)CCCC3)s1` belongs 75.3% (active); to `CN1CCN(Cc2cc(COCc3ccccc3)c3cccnc3c2O)CC1`, 4.8% (inactive).
With `Cc1ccc(C)c(NC(=O)c2nnn(Cc3ccccc3C)c2N)c1`, the cytotoxicity is -4.9% (inactive).
As for `CCCCOc1cccc(C(=O)N(Cc2ccco2)C2CCS(=O)(=O)C2)c1` (centres undefined), the cytotoxicity was -19.4% (inactive).
To `Nc1c(C(=O)N2CCCCC2)sc(=S)n1-c1ccccc1` belongs -4.9% (inactive); to `COCCN(C(=O)CCC(=O)Nc1cccnc1)C(C(=O)NC1CCCCC1)c1ccccc1` (centres undefined), -2.1% (inactive).
As for `O=C(CCCOc1ccc(Cl)cc1Cl)N1CCN(c2ccccn2)CC1`, the cytotoxicity is 1.2% (inactive).
To `O=C(O)CCN1Cc2ccccc2C1=O` belongs -5.5% (inactive).
